In the library only some 7.3% were active in any assay of this set; here they are far more common.
SMN2 splice up: enhancers of SMN2 splice variant expression; HEK293 SMN2-luciferase splicing reporter, luminescence, 30-36 h; Potency, µM (highest dose often 46.1 µM), without a hit: at the top dose activity change, positive = activation, most hits filed as activators; 210,000 tested, 2.8% active; AID 1458; also: % of control where 0% means no effect; nearly all actives have a fitted effect of over 55% in size
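HEK293 cells carry an SMN2 minigene-luciferase reporter in which exon 7 inclusion puts luciferase in frame. Cells were seeded at 2000 cells/well, attached for 10-12 hours, then exposed to compounds for 30-36 hours at 37C before ONE-Glo luminescence.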
Luc counter: counter-screen: inhibitors of Kinase-Glo firefly luciferase | Q27757 | Kinase-Glo luciferase, ATP luminescence, 8 min | Potency, µM (highest dose often 38.3 µM), for inactives: at the top dose activity change, negative = inhibition, hits mostly inhibitors | 200,000 tested, 0.28% active; also: % is scaled to controls: 0 for no effect and ±100 for the full control effect; nearly all actives have a fitted effect of over 60% in size
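Substrate mix (final 50 mM imidazole pH 7.2, 50 mM KCl, 7 mM MgCl2, 10 uM ATP, 0.01% Tween 20, 0.05% BSA) plus pin-tool compound, then Kinase-Glo detection mix; 8 min ambient, luminescence read.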
ELG1 genotox: genotoxicity induction in ELG1-luciferase HEK293T cells | HEK293T ELG1-luciferase reporter, luminescence, 16 h | Potency, µM (titrated, usually from 46 µM), without a hit: at the highest dose activity change, positive = activation, hits mostly activators | 330,000 tested, 1.3% active; also: % of control where 0% means no effect; nearly all actives have a fitted effect of over 60% in size
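Screening used a luciferase reporter fused to human ELG1 in HEK293T cells. Luminescence was read on a CCD plate imager after 16 hr exposure and 30 min ONE-Glo incubation.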
NPC1 prom act: activators of NPC1 promoter; Huh7 NPC1 promoter luciferase reporter, 24 h; Potency, µM (series often up to 9.22 µM), without a hit: top-dose activation, actives largely listed as activators; 320,000 tested, 2.4% active; also: % of control where 0% means no effect; nearly all actives have a fitted effect of over 60% in size
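Huh7 reporter cells (NPC1 promoter driving luciferase) are dosed with compound for 24 h at 37 °C, 5% CO2; luciferase detection reagent is then added and luminescence measured after 10 min at ambient temperature.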
FLuc modulator: counter-screen for miR-21 project: firefly luciferase inhibitors or activators. purified FLuc, Km substrates, luminescence inhibition. Potency, µM (top dose mostly 57.5 µM), for the others: top-dose activity change, negative = inhibition, usual class: inhibitors. 360,000 tested, 6.9% active;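 also: plate controls were vehicle for no effect and reference inhibitor for full effect; nearly all actives have a fitted effect of over 55% in size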
Target sequence (P08659 whole entry, looked up): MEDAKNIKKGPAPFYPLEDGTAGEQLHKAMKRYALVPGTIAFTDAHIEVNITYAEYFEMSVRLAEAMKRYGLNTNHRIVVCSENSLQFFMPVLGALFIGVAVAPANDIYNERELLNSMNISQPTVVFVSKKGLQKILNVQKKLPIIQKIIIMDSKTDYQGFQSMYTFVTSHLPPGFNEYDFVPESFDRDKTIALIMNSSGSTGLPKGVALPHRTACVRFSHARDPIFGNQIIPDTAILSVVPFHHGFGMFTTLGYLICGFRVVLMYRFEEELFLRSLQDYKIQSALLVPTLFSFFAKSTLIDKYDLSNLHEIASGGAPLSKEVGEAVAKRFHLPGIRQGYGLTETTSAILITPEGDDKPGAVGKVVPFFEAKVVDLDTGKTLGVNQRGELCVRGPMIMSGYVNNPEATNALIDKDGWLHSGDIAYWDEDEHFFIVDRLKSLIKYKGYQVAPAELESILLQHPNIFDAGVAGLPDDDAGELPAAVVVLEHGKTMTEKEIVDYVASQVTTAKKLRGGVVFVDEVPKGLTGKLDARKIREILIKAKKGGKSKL
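Purified P. pyralis luciferase (10nM final) with 10uM D-luciferin and 10uM ATP (Km levels) in 50mM Tris acetate pH 7.5, 10mM Mg acetate, 0.01% Tween-20, 0.05% BSA; qHTS 6-point titration, ~60 µM downward; luminescence read.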
Rab9 promoter act: activators of Rab9 promoter | Huh7 Rab9 promoter-luciferase reporter, luminescence, 24 h | Potency, µM (top dose mostly 9.22 µM), without a hit: top-dose activation, negative = inhibition, usual class: activators | 320,000 tested, 2.8% active | AID 485297; also: % of control where 0% means no effect; nearly all actives have a fitted effect of over 60% in size
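Luciferase signal after 10 min detection reagent at ambient indicates Rab9 promoter upregulation; stably transfected Huh7 cells were treated 24 h with compound in DMSO at 37 °C, 5% CO2.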
* marks the source's active call; other numbers are inactive results; ? = inconclusive; nt = not tested or not shown; [ ] = dose if it differs, or a comment. Calls follow the shape of the dose curve; as a rule, active = well fitted curve in the direction sought with a large enough effect; inconclusive = small, poorly fitted or top-dose-only effect, or another doubt; inactive = no such curve, though single readings can be large; an effect the other way counts as inactive or inconclusive. Potency is read from the fitted curve at half-maximal effect.

SMILES	SMN2 splice up	Luc counter	ELG1 genotox	NPC1 prom act	FLuc modulator	Rab9 promoter act
COc1ccc(-n2c(=O)c3ccccc3n(Cc3ccccc3C)c2=O)c(OC)c1	-1%	nt	nt	nt	-6%	nt
Cc1ccc(OCc2cc(=O)n3cc(C)sc3n2)c(NC(=O)c2ccco2)c1	nt	nt	nt	nt	-1%	nt
CCCC(=O)Nc1ccc(-c2cn3cccnc3n2)cc1	nt	nt	13%	28%	17µM*	?
COc1ccccc1CNC(=O)CC1N=C2c3ccccc3N=C(SCC(=O)Nc3ccc(F)cc3)N2C1=O (stereo not drawn)	nt	nt	nt	nt	-2%	nt
c1ccc(N2CCN(c3ncccn3)CC2)cc1	23%	2%	6%	5%	-13%	24%
Nc1ccc2oc(-c3ccc4nc[nH]c4c3)nc2c1	13µM*	-16%	?	?	1.9µM*	?
CCOc1ccccc1NC(=O)CSc1nc2ccccc2nc1Cc1ccc(C)cc1	nt	nt	nt	nt	-10%	nt
Cc1ccc(/C=C2/C(=O)c3ccc(C(=O)O)cc3C2=O)o1	nt	-4%	3%	2%	2.7µM*	-16%
O=C(NC(C(=O)c1ccccc1)N1CCOCC1)c1cccs1 (stereo not drawn)	?	3%	14%	29%	1%	24%
COc1ccc(C)cc1NC(=O)N1CCCn2nc(C)cc21	nt	nt	nt	nt	-1%	nt
CN1C(=O)Cc2cc(S(=O)(=O)NCc3ccc(Cl)cc3)ccc21	nt	nt	nt	nt	2%	nt
Fc1ccccc1NC(=S)NCCc1cccc(Cl)c1	nt	nt	16%	?	24µM*	?
O=C(NC(=O)c1ccc(F)cc1F)Nc1ccc(Cl)cc1	nt	nt	13%	?	-10%	2.2µM*
NNC(=O)Cc1cccnc1	-14%[9.22 µM]	-8%[7.66 µM]	nt	nt	nt	nt
O=C(C1CCCCC1)N1CC(=O)N2CCc3ccccc3[C@@H]2C1	-2%[20.6 µM]	-1%[17.1 µM]	nt	nt	nt	nt
O=C(CN1Cc2ccccc2C1=O)Nc1ccc2c(c1)OCCO2	nt	nt	5%[9.26 µM]	30%	24µM*	?
O=C(NC(=S)Nc1cccc(CO)c1)c1ccc(-c2ccccc2)cc1	?	-1%	3%	1µM*	?	1.6µM*
Nc1ccc(N=Nc2ccc(N)cc2)cc1	14µM*	-1%	?	?	7.6µM*	?
Nc1ccc(N=Nc2ccccc2)c2cccnc12	nt	nt	16%	18%	21µM*	-17%
CC(=O)Nc1cccc(OCC(=O)Nc2ccc(F)cc2)c1	?	1%	5%	14%	?	20%
COc1cccc(CNC(=O)c2cc3c(=O)oc4ccc(C)cc4c3s2)c1	4%	nt	nt	nt	1%	nt
NCC(=O)N[C@H](CO)C(=O)O	-4%[9.22 µM]	-3%[7.66 µM]	nt	nt	nt	nt
CC(C)(C)c1ccc(OCC(=O)N2CCCCCC2)c(Br)c1	13µM*	0%	?	?	15µM*	?
COc1cc(OC)c(NS(=O)(=O)c2c(C(=O)N3CCCCCC3)c(C)n(C)c2C)cc1Cl	nt	nt	nt	nt	-8%	nt
COc1ccc2oc(-c3ccc(NC(=O)c4ccc(Cl)cc4Cl)cc3)nc2c1	-12%	nt	nt	nt	-16%	nt
SMILES	SMN2 splice up	Luc counter	ELG1 genotox	NPC1 prom act	FLuc modulator	Rab9 promoter act
Cc1ccc(N=C2C(=O)Nc3ccc(C)c(Br)c32)cc1	nt	nt	-3%	2%	12µM*	0%
CC(=O)c1c(C)[nH]c(C2=NNC(=NC(C)(C)C)SC2)c1C	13µM*	2%	15µM*	1.8µM*	24µM*	1.6µM*
O=C(CSCc1ccc(Cl)cc1)N1CCOCC1	15%	-2%	10%	11%	?	-4%
CCOC(=O)CSc1nnc(-c2ccccc2)o1	-7%	0%	2%	-2%	?	0%
Cc1ccc2nc(C)cc(N/N=C/c3ccccc3O)c2c1	nt	nt	8%	22%	-2%	11%
CCOC(=O)c1cc(C)n(CC2CCC(C(=O)Nc3cc(OC)cc(OC)c3)CC2)c1C (stereo not drawn)	nt	nt	nt	nt	-1%	nt

Compound activity (PubChem)
